# Calls of active or inactive are those of the source.
# Columns and labels:
# Albumin (Bos taurus) = Albumin (Bos taurus) (UniProt P02769); experiment: bovine serum albumin binders on microarray, profiling panel, artefact control for SMM control protein annotation, biochemical, small-molecule microarray, Alexa647 label, 635/667 nm fluorescence (AID 1118); conditions: BSA-A647 binding, fluorescence 635 nm, higher = more signal;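 further: score merges 667 nm emission intensity and signal-to-noise per printed compound spot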
# [1] = small-molecule microarray binders of probe aXIP, primary screen, biochemical, NeuroSMM set, 635/667 nm fluorescence (AID 1119); conditions: higher = more signal, called active from +8 up or from −8 down;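 further: probe is the protein aXip251-270 applied at 1 µg/mL to compound-printed slides; binding of probe to printed compounds measured as 667 nm fluorescence plus signal to noise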
# [2] = small-molecule binders of probe aNOTCH3, primary screen, biochemical, small-molecule microarray, 635/667 nm fluorescence (AID 1120); conditions: higher = more signal;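 further: probe is a biotin-tagged antibody raised against NOTCH3 rather than NOTCH3 protein; score merges spot fluorescence near 667 nm with spot signal to noise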
# [3] = small-molecule binders of probe aNOTCH2, primary screen, biochemical, small-molecule microarray, 635/667 nm fluorescence (AID 1121); conditions: higher = more signal;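 further: score merges feature fluorescence read at 667 nm with its signal to noise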
# [4] = target: Carbonic anhydrase 2 (Homo sapiens) (UniProt P00918); experiment: CAII small-molecule binders, profiling panel, biochemical, small-molecule microarray, Alexa647-labelled CAII (AID 1122); conditions: CAII-A647 binding fluorescence, higher = more signal
# [5] = COS7 lysate on small-molecule microarray, probe aHis, 635 nm (AID 1123); conditions: COS7 cell lysate, fluorescence, higher = more signal;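 further: z-score combines 667nm fluorescence intensity with signal-to-noise per printed compound spot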
# [6] = compound binding in COS7 lysate, probe aLAP1, primary screen, cell lysate, small-molecule microarray (AID 1124); conditions: probe aLAP1, fluorescence, higher = more signal;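 further: lysate comes from COS7 cells expressing LAP1 and is applied at 0.3 µg/mL; score merges spot fluorescence near 667 nm with signal-to-noise over triplicate slides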
# Sam68 (KHDRBS1) = experiment: Sam68 small-molecule binders, primary screen, biochemical, small-molecule microarray, 635 nm fluorescence (AID 1125); conditions: small-molecule microarray binding, higher = more signal;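 further: score merges 667 nm channel intensity with signal to noise over triplicate slides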
# [7] = tested on: Chordin-like protein 2 (CHRDL2); experiment: CHRDL2 small-molecule binders, primary screen, biochemical, small-molecule microarray, 635 nm fluorescence (AID 1126); conditions: small-molecule microarray binding, fluorescence 635 nm; higher = more signal;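 further: printed compound slides probed with Chrdl2 protein at 4 µg/mL for 1 h at 4 C; score merges 667 nm emission intensity with signal to noise over three replicate slides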
# [8] = target: Concanavalin-A (Canavalia ensiformis) (UniProt P02866); experiment: ConA small-molecule binders, primary screen, artefact control for SMM control protein annotation, biochemical, small-molecule microarray, Alexa647 label, 635 nm (AID 1127); conditions: ConA-A647 binding fluorescence, higher = more signal;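 further: z combines 667 nm emission intensity with signal-to-noise across three replicate slides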
# Sequence of Concanavalin-A (Canavalia ensiformis) (P02866 whole entry, looked up): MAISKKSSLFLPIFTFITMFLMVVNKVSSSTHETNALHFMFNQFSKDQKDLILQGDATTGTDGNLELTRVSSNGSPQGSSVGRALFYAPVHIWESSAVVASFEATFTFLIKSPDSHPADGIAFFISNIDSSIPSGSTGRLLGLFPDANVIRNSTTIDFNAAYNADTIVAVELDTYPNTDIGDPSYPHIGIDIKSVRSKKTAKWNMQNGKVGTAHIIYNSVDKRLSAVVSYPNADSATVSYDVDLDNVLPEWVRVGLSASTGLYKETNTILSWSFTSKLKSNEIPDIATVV
# Sequence of Albumin (Bos taurus) (P02769 whole entry, looked up): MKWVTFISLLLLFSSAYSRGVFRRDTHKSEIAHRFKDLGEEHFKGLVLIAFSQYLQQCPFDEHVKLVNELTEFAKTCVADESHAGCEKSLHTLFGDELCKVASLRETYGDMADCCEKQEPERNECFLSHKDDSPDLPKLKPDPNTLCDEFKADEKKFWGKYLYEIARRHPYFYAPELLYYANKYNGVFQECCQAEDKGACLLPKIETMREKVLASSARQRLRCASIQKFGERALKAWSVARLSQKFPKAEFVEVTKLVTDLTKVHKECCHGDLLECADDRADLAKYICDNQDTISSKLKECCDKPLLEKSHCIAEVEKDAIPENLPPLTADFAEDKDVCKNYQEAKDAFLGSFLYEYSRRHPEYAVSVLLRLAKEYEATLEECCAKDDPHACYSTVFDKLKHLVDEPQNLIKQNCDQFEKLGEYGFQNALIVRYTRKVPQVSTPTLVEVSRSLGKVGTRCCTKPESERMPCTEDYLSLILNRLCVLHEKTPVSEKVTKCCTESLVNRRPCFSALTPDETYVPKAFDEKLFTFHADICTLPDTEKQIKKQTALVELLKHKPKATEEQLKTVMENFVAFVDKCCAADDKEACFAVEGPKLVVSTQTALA
Structure (SMILES),composite z-score (Albumin (Bos taurus)),composite Z-score [1],composite z-score [2],composite z-score [3],composite z-score [4],composite z-score [5],composite z-score [6],composite z-score (Sam68 (KHDRBS1)),composite z-score [7],composite z-score [8]
O=C1O[C@@H](c2ccccc2)[C@@H](c2ccccc2)N2[C@@H](c3ccccc3OCCO)[C@]3(C(=O)Nc4ccccc43)[C@@H](C(=O)NC[C@H](O)c3ccccc3)[C@H]12,0.641,-0.0662 (inactive),-0.213,-0.14,0.586,1.32,0.487,0.9,-1.15,0.196
C=CCN1C(=O)[C@@]2(O[C@@H](CCn3cc([C@H](O)c4ccccc4)nn3)[C@H]([Si](C)(C)c3ccc(OC)cc3)[C@H]2C)c2ccccc21,0.205,0.363 (inactive),0.221,-0.151,0.499,0.422,0.572,1.08,0.333,1.01
O=C1O[C@@H](c2ccccc2)[C@@H](c2ccccc2)N2[C@@H](c3ccc(O)cc3)[C@]3(C(=O)Nc4ccccc43)[C@@H](C(=O)Nc3nc4ccccc4s3)[C@H]12,0.625,-0.8 (inactive),0.0695,-0.144,0.613,1.39,0.399,1.31,0.0129,1.17
O=C(O)[C@H](Cc1ccccc1)n1cc(-c2ccccn2)nn1,0.672,-0.341 (inactive),-0.0311,-0.1,0.285,0.383,0.132,0.614,0.129,0.862
COC(=O)[C@]1(CCS(=O)(=O)c2ccccc2)N=C(c2ccc(OCCCO)cc2)O[C@@H]1c1ccccc1CN=[N+]=[N-],-0.453,-0.139 (inactive),0.0357,0.062,0.416,1.95,0.472,1.29,-0.0531,0.848
C=CCC(OC(C)=O)[C@@H]1[C@@H](N(Cc2cc3ccccc3o2)C(=O)Cc2ccc(F)cc2)c2cc(OCCCO)ccc2N1C(=O)c1ccc2ccccc2n1 (stereo not given in full),0.124,-0.16 (inactive),-0.136,-0.104,-0.183,0.178,0.104,-0.847,0.344,-0.0002
COc1ccc(NC(=O)O[C@H]2[C@H](OC(=O)Nc3ccc4c(c3)OCO4)[C@@H](OC(=O)Nc3ccc4c(c3)OCO4)[C@@H](OC)O[C@@H]2CO)cc1,0.837,0.622 (inactive),0.121,-0.0116,0.442,2.71,0.714,1.29,0.143,1.11
C=C(CCCC)C(=O)CC[C@@H](OC(=O)c1ccccc1-c1ccccc1C(=O)O)c1cccc(OCCO)c1,-0.658,-0.263 (inactive),-0.15,-0.154,0.728,0.361,0.742,0.986,1.22,-0.5
COC(=O)[C@@]1(Cc2ccccc2)[C@H]2c3cc(C(=O)N4CCCC4)[nH]c3C[C@H]2CN1C(=O)c1ccccc1,0.5,-0.37 (inactive),0.0203,0.111,0.722,3.51,0.341,-1.81,-0.782,-1.15
O=C1NC(=O)C2C1C=CC(C(O)c1ccc(Br)cc1)N2Nc1ccccn1 (stereo not given),0.849,-0.838 (inactive),0.327,0.176,0.822,0.991,0.74,0.0126,0.913,0.48
COCCCNC(=O)[C@@]1(Sc2ccc(C)cc2)CC(=O)N(Cc2cc(C(F)(F)F)cc(C(F)(F)F)c2)[C@@H]1c1ccc(CO)cc1,0.734,1.14 (inactive),0.0562,-0.0136,0.703,2.41,1.1,1.21,0.749,0.715
C=CCOC(=O)[C@@H]1[C@H]2C(=O)O[C@H](c3ccccc3)[C@H](c3ccccc3)N2[C@H](c2ccc(OCCOC(=O)[C@H]3C[C@H]4C(=O)N[C@@H](CC(C)C)C(=O)N4[C@H]3c3ccc(O)cc3)cc2)[C@@]12C(=O)Nc1ccc(I)cc12,-1.13,0.761 (inactive),0.154,-0.153,0.609,2.3,0.103,1.31,0.959,1.22
[N-]=[N+]=NCc1ccccc1C[C@@]1(C(=O)N2CCCCC2)N=C(c2ccc(OCCCO)cc2)O[C@@H]1c1ccccc1N=[N+]=[N-],0.79,0.131 (inactive),0.0522,-0.13,0.378,2.1,-0.0562,1.09,-0.186,1.08
